Only some compounds are listed: those with a hit (about 11% of all), similar ones and a draw of the others.
3T3 cytotox: kills NIH 3T3 cells. NIH 3T3 viability, CellTiter-Glo ATP luminescence, 48-72 h. Potency, µM (titrated, usually from 96.7 µM), for inactives: at the highest dose activity change, negative = cytotoxicity, actives largely listed as inhibitors. 4.3% of 94,000 active. AID 1345082; further: nearly all actives have a fitted effect of over 55% in size
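Cytotoxicity was measured by CellTiter-Glo ATP luminescence after 48 or 72 h compound exposure at 37 °C. Mouse NIH 3T3 fibroblasts were seeded at 400 cells/well and dosed by 23 nL pin transfer.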
hNpr1 antagonist: antagonists of human natriuretic peptide receptor Npr1 | P16066 | HEK293 hNpr1 GloSensor cGMP, ANP-stimulated luminescence | Potency, µM (highest dose often 46.3 µM), for inactives: at the top dose activity change, negative = inhibition, hits mostly inhibitors | 1.6% of 76,000 active | AID 1347048; calls by dose curve; further: nearly all actives have a fitted effect of over 60% in size
Target sequence (P16066 whole entry, looked up): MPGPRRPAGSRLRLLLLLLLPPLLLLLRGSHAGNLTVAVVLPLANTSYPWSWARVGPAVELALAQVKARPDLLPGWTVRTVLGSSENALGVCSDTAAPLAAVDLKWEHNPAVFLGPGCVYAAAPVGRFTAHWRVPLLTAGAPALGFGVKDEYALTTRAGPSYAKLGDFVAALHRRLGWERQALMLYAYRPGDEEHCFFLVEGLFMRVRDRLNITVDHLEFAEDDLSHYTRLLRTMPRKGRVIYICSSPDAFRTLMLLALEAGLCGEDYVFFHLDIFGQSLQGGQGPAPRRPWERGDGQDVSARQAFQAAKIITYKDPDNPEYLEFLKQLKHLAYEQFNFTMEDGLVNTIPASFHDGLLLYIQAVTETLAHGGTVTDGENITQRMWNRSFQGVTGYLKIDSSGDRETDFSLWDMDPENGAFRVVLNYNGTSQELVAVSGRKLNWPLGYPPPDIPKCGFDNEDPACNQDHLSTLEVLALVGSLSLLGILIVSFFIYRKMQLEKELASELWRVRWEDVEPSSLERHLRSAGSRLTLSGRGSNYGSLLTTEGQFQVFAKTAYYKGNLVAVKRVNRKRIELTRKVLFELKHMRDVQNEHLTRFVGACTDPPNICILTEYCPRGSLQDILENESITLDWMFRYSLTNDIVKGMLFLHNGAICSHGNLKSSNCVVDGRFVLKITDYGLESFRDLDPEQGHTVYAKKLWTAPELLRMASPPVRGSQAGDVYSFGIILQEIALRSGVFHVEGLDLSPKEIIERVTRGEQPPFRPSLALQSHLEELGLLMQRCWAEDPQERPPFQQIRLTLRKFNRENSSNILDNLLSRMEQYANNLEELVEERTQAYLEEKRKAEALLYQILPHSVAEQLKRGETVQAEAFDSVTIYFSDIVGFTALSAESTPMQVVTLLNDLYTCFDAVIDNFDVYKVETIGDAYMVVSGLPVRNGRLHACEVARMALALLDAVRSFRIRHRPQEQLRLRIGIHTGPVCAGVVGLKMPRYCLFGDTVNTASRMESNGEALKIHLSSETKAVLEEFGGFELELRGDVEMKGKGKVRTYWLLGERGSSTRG
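HEK293 cells stably expressing human Npr1 and cGMP GloSensor pGS-40F, loaded 2 h with 2% GloSensor reagent, given compound 30 min at room temperature. Luminescence read before and 20 min after 0.1 nM hNppA.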
Luciferase inh: blocks purified firefly luciferase enzyme activity. P08659. purified P. pyralis luciferase, luminescence, biochemical. Potency, µM (doses to about 115 µM), hits mostly inhibitors. 2.5% of 76,000 active. AID 1347043; further: nearly all actives have a fitted effect of over 65% in size
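FLuc 10nM, D-luciferin 10uM, ATP 10uM, Mg acetate 10mM, Tris acetate pH 7.5, Tween/BSA; cpd qHTS; enzyme added last; CCD luminescence.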
HEK293 tox: cytotoxic compounds in HEK 293 cells | AID 1345083 | HEK 293 viability, ATP luminescence (CellTiter-Glo), 48-72 h | 6.6% of 94,000 active | Potency, µM (top dose mostly 115 µM), for the others: top-dose activity change, negative = cytotoxicity, usual class: inhibitors; further: nearly all actives have a fitted effect of over 60% in size
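Cytotoxicity was scored by loss of ATP-coupled luminescence (CellTiter-Glo) in HEK 293 cells. Compound treatment ran 48 or 72 hr at 37 degree Celsius, 5% CO2, 95% humidity.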
Numbers without * were called inactive; i = inactive; ? = inconclusive; . = no result given; [ ] = dose if it differs, or a comment. Unless noted, the call rests on the fitted dose curve; in most records, active means well fitted curve in the direction sought with a large enough effect; inconclusive means small, poorly fitted or top-dose-only effect, or another doubt; inactive means no such curve, though single readings can be large; an effect the other way counts as inactive or inconclusive. On the % scale 0 is the no-effect control and ±100 the full control effect; potency means the concentration at half of the fitted maximal effect.

SMILES	3T3 cytotox	hNpr1 antagonist	Luciferase inh	HEK293 tox
COc1ccccc1Nc1ccnc(N2CCCC(C(=O)NC3CCCC3)C2)n1 (centres undefined)	35µM*	.	.	?
COc1ccc(CNCc2ccc(C)s2)cc1OCC(O)CN1CCCCC1 (centres undefined)	?	-4%	i	79µM*
Cc1ccc(Nc2ccnc(N3CCCC(C(=O)NCc4ccc(C(F)(F)F)cc4)C3)n2)cc1 (centres undefined)	-21%	.	.	-15%
CCN(CC)C(=O)CCC1CCN(C(=O)c2ccccc2Cl)CC1	?	.	.	-11%
CN(C)c1ccc(NC(=S)N[C@H]2CO[C@H]3[C@@H]2OC[C@H]3OC(=O)Nc2cccc3ccccc23)cc1	?	-3%	32µM*	-27%
O=C(O)c1cccc(-c2cnc3ccccc3c2)c1	-14%[138 µM]	.	.	-12%[172 µM]
Cc1ccc(OCc2nc(C3CCCN3C(=O)Nc3ccccc3)no2)cc1 (centres undefined)	?	.	.	89µM*
Cc1nc(CN2Cc3nc(-c4ccc(Cl)cc4)ccc3OCC2=O)cs1	?	?	i	?
O=C(Nc1cccc(-c2nnc3n2CCCC3)c1)c1cc(F)ccc1F	-8%	2%	i	0%
O=C(C[C@@H]1CCNC[C@@H]1Cc1cc(CSc2ccccc2)on1)N1CCN(c2ccccc2)CC1	25µM*	-19%	i	?
O=C(Nc1cccc(F)c1)N1CCOc2ccc(CN3CCc4ccccc4C3)cc2C1	?	-23%	i	?
CCc1ccc(NC(=O)C2CCN(C(=O)c3nnn4cc(C)[nH]c(=O)c34)CC2)cc1	i	13%	?	13%
O=C(CN1C(=O)C(c2ccccc2)=NC12CCCCC2)NC1CCCC1	?	-1%	i	28µM*
CCc1ccc(C(=O)Nc2ccc(-c3nnc4n3CCCC4)cc2)cc1	-4%	-2%	?	3%
Nc1nc(C2CC(N)C2)cc(N2CCCN(Cc3cccs3)CC2)n1 (centres undefined)	?	5%	i	45µM*
CN(C(=O)CCc1ccc2c(c1)OCO2)C1CCCN(C2Cc3ccccc3C2)C1 (centres undefined)	-25%	9%	i	?
COc1cccc(-c2ccccc2NC(=O)C2CCN(Cc3cc(F)ccc3F)CC2)c1	?	?	i	22µM*
COCC1CN(C2CCC2)CC12CCN(C(=O)Cc1cccc(F)c1)CC2 (centres undefined)	?	-18%	i	50µM*
O=C(C1CCOCC1)N1CCC2(CC1)NCCc1c2[nH]c2ccccc12	-22%	4%	i	-6%
Cc1ccc(N2Cc3c(NCCCc4ccccc4)ncnc3N(C)CC2=O)cc1	?	6%	i	?
COc1cc(-c2ccnc3nc(CCC4CCCC4)nn23)cc(OC)c1OC	5.6µM*	-7%	i	-22%
COc1ccc(-c2ccc(C(=O)N[C@@H]3COCC[C@H]3OC)o2)cc1	-29%	-2%	35µM*	-20%
Cc1ccccc1N(C)C1CN(C(=O)c2ccccn2)C1	?	.	.	79µM*
COc1ccc(-c2cc(N3CCC(NC(=O)c4cc(C)cc(C)c4)C3)n[nH]2)cc1 (centres undefined)	-17%	-9%	i	?
C#CCNC(=O)c1nc(-c2cc(Cl)cc(Cl)c2)c2ccccn12	-6%[138 µM]	-1%[70.6 µM]	i	63µM*
SMILES	3T3 cytotox	hNpr1 antagonist	Luciferase inh	HEK293 tox
Cc1cc(C)cc(-c2ccc(CN3CCCC3C(=O)NCCc3ccc(F)cc3)cc2)c1 (centres undefined)	?	.	.	45µM*
COc1cccc(C(=O)NCCNC(=O)c2cccc(-c3ccc(C(F)(F)F)cc3)c2)c1	-31%	.	.	-21%
O=C1Nc2ccc(-c3ccc(Cl)cc3)cc2C(=O)N2CCN(C(=O)c3cccs3)C[C@H]12	?	1%	i	-27%
CC1=C[C@@H](CNC(=O)COCC(=O)O)[C@H](C(C)C)C[C@H]1Cc1nc2ccccc2n1C	-29%[174 µM]	-16%[70.6 µM]	i	-6%[172 µM]
Cc1nc2c(c(-c3ccc(O)cc3)n1)CN(Cc1cccc3ccccc13)CCC2	32µM*	?	i	32µM*
Cc1noc(C)c1[S+](=O)([O-])N1CCN(CCCn2nc3n(c2=O)CCCC3)CC1	-28%	.	.	-11%
C=CCOc1c(OC)ccc2c1CN(CC1CC1)C(=O)CCN2CC(O)COc1ccc(OC)cc1 (centres undefined)	?	.	.	40µM*
CCC(CC)N1CC[C@H](CO)[C@H](NC(=O)c2ccccc2)C1	-7%	4%	i	-15%
Fc1ccc(CN2Cc3[nH]cnc3C[C@H]2c2nc(-c3ccc(F)c(Cl)c3)no2)cc1	89µM*	-25%[70.6 µM]	?	?
COCCn1c(C)cc(C(=O)NCC(=O)N2CCCCCNC(=O)CC2c2ccccc2)c1C (centres undefined)	-7%	2%	i	i
CC(C)c1ccc(CN2CCc3ncc(C(=O)Nc4ccccc4)n3CC2)cc1	28µM*	-25%[70.6 µM]	i	32µM*
O=C1NC(=NC2CCCC2)C2(CCN(CC3CC3)CC2)N1c1cc(F)cc(F)c1	32µM*	.	.	2%
CN1c2cc(C(=O)NCc3cccs3)ccc2C(=O)N2CCCCC21 (centres undefined)	-21%	-2%	25µM*	?
COc1ccc(Nc2ccnc(N3CCN(C(=O)C4CCCC4)CC3)n2)cc1	?	.	.	28µM*
O=C(Nc1ccccc1)N[C@H]1CO[C@H]2[C@@H]1OC[C@@H]2Nc1nccc(-c2cccs2)n1	?	-15%[70.6 µM]	?	63µM*
Cc1nnc(-c2cc(-c3cccnc3)ccn2)n1C1CCCCC1	89µM*	5%[70.6 µM]	i	i
OC1(c2csc(CN3CCOCC3)n2)CCN(CC2CCCCC2)CC1	-6%[174 µM]	0%[70.6 µM]	i	i
COc1ccc(C(=O)N[C@@H]2CN(C(=O)Nc3ccc(F)cc3)CCC[C@H]2O)cc1	100µM*	-15%[70.6 µM]	?	?
FC(F)(F)c1ccc(N2C3CCC2CN(Cc2ccc(-c4cccs4)cc2)C3)cc1	-19%	0%	i	2%
COc1ccc(NC(=O)CN2C(=O)COc3ccc(C(=O)COc4cccc(F)c4)cc32)cc1	40µM*	-1%	i	-50%
O=C1Cc2c(-c3ccccc3)n[nH]c2CN1CC1CCOCC1	50µM*	-9%[70.6 µM]	i	1%[172 µM]
COc1cccc(NC(=O)NC[C@@H]2C=C(C)[C@H](CC(=O)N3CCN(c4ccccn4)CC3)C[C@H]2C(C)C)c1	?	-23%	i	?

Bioassay records as filed in PubChem BioAssay.
